# In ChEMBL document CHEMBL3988442, “University of Dundee, Small-Polar-MMV Screening Library” (2021):
# Screen size: about 66,000 compounds; about 960 (1.5%) showed an effect of 50% or more. The full list was thinned out, with strong results kept by preference.
# System: Trypanosoma brucei
# Assay: Trypanosoma brucei 72 hour study
# Assay type: functional, organism-based
# Parameters: scale not given: in the data most compounds retested in dose-response had high values
structure (smiles),measurement,setting,value
CCN1CCC(NC(=O)CN2CCc3c(ncn3C3CC3)C2)CC1,Percent Effect,10 µM,-42.18%
Cc1cnc(C(=O)N2CCC3(CCN(Cc4ccccn4)C3=O)C2)cn1.O=C(O)C(F)(F)F (centres undefined),Percent Effect,"30 µM, 30.03 µM",-17.07%
Cc1ccccc1-n1cc(-c2ccnc(N3CCCC(O)C3)n2)cn1 (centres undefined),Percent Effect,"30.3 µM, […]",12.09%
COC[C@H]1CCCN1c1nccc(-c2cnn(-c3ccccc3C)c2)n1,Percent Effect,"30.3 µM, […]",99.85%
Cc1ccccc1-n1cc(-c2ccnc(N3CCCC(CN)C3)n2)cn1 (centres undefined),Percent Effect,"30.3 µM, […]",46.15%
Cl.c1cc(CNCc2ccc(-n3cncn3)nc2)cc(OC2CCCC2)c1,Percent Effect,"30.3 µM, […]",-105%
O=C(N1CCOCC1)N1CCN(c2ccnc3ccsc23)CC1,Percent Effect,"30.3 µM, […]",-32.02%
Cc1ccc(C(=O)N2CCN(c3ccnc4ccsc34)CC2)o1,Percent Effect,"30.3 µM, […]",99.86%
O=C(c1cnccn1)N1CCN(c2ccnc3ccsc23)CC1,Percent Effect,"30.3 µM, […]",-26.37%
CN(C)Cc1nn(C)c2c1CN(C(=O)c1cccc(C#N)c1)C2,Percent Effect,"30.3 µM, […]",-11.38%
Cc1cc(C)cc(CNc2ccc(C(=O)NC(C)CO)cc2)c1 (centres undefined),Percent Effect,"30.3 µM, […]",34.18%
CC(CO)NC(=O)c1ccc(NCc2ccccc2)cc1 (centres undefined),Percent Effect,"30.3 µM, […]",11.13%
CC(CO)NC(=O)c1ccc(NCc2ccc(F)c(F)c2)cc1 (centres undefined),Percent Effect,"30.3 µM, […]",74.6%
CCn1cc(N2Cc3nc(N4CCC(O)CC4)ncc3C2=O)cn1,Percent Effect,"30.3 µM, […]",-24.87%
O=C(Nc1cnn(CC(=O)N2CCCCO2)c1)c1ccsc1,Percent Effect,"30 µM, 30.03 µM",102%
O=C(Nc1cnn(CC(=O)N2CCCO2)c1)c1ccccc1,Percent Effect,"30 µM, 30.03 µM",-24.18%
O=C(Nc1cnn(CC(=O)N2CCCCO2)c1)c1ccccn1,Percent Effect,"30 µM, 30.03 µM",-63.86%
Cc1ccc(C(=O)N(C)Cc2cc(Br)cs2)cn1,Percent Effect,"30 µM, 30.03 µM",-13.9%
c1ccc(-c2nc(CN3CCCC(Cn4cncn4)C3)cs2)cc1 (centres undefined),Percent Effect,"30.3 µM, […]",51.63%
c1cnc(-c2nc(CN3CCCC(Cn4cncn4)C3)cs2)nc1 (centres undefined),Percent Effect,"30 µM, 30.03 µM",8.258%
c1ncn(CC2CCCN(Cc3csc(-c4ccsc4)n3)C2)n1 (centres undefined),Percent Effect,"30.3 µM, […]",-1.362%
Clc1ccc2cccnc2c1CN1CCCC(Cn2cncn2)C1 (centres undefined),Percent Effect,"30 µM, 30.03 µM",98.3%
Clc1ccc2cccnc2c1CN1CCCC1Cn1cncn1 (centres undefined),Percent Effect,"30 µM, 30.03 µM",3.447%
Clc1ccc(CN2CCCC(Cn3cncn3)C2)c2ncccc12 (centres undefined),Percent Effect,"30 µM, 30.03 µM",-24.17%
CO[C@@H]1CCN(C(=O)Cc2ccc(F)cc2)[C@@H]1Cc1cccnc1.O=C(O)C(F)(F)F,Percent Effect,"30.3 µM, […]",-10.6%
COCCN1CC[C@H]2CN(Cc3ccc(C)s3)C[C@@H]2C1=O.O=C(O)C(F)(F)F,Percent Effect,"30.3 µM, […]",-7.411%
CO[C@H]1CN(Cc2nc3ccccc3n2C)C[C@@]12CCCO2,Percent Effect,"30.3 µM, […]",99.68%
CO[C@H]1CN(Cc2ccccc2F)C[C@@]12CCCO2,Percent Effect,"30.3 µM, […]",-11.54%
CO[C@H]1CN(Cc2nc3ccccc3n2C)CC[C@@]12CCCO2,Percent Effect,"30.3 µM, […]",5.707%
O=C(O)C(F)(F)F.O=C(O)C(F)(F)F.O=C(c1ccnnc1)N1CCN(Cc2ccncc2)c2ncccc2C1,Percent Effect,"30.3 µM, […]",-2.542%
Cc1nc(Nc2ncc(C)s2)cc(C2CCCN2S(C)(=O)=O)n1 (centres undefined),Percent Effect,"30.3 µM, […]",-10.42%
Cc1nc(Nc2nccs2)cc(C2CCCN2)n1.Cl (centres undefined),Percent Effect,"30.3 µM, […]",99.83%
Cc1nc(Nc2nccs2)cc(C2CCCN2C2CCOCC2)n1 (centres undefined),Percent Effect,"30.3 µM, […]",18.07%
Cc1nc(Nc2ncc(C)s2)cc(C2CCCN2)n1.Cl (centres undefined),Percent Effect,"30.3 µM, […]",99.89%
Cc1nc(Nc2nncs2)cc(C2CCCN2)n1.Cl (centres undefined),Percent Effect,"30.3 µM, […]",-19.68%
Cc1nc(Nc2nnc(C)s2)cc(C2CCCN2)n1.Cl (centres undefined),Percent Effect,"30.3 µM, […]",-18.52%
COc1ccc(NC(=O)CCNc2ncccn2)cn1,Percent Effect,"30 µM, 30.03 µM",-26.87%
CCn1cc(CN2C[C@@H]3CCCN3C[C@@H]2CCSC)cn1.O=C(O)CC(O)(CC(=O)O)C(=O)O,Percent Effect,"30.3 µM, […]",8.457%
O=C(NCC1CCOCC1)[C@@H]1C[C@@H]2[C@@H](CCN2Cc2nccs2)O1.O=C(O)C(F)(F)F,Percent Effect,"30.3 µM, […]",-69.82%
Cc1cc(C[C@@H]2COC[C@H]2NCc2ccc(C(F)(F)F)cc2)on1.O=C(O)CC(O)(CC(=O)O)C(=O)O,Percent Effect,"30.3 µM, […]",8.396%
O=C(Cc1ccccn1)N1C[C@H](OCc2cccnc2)[C@H]2COC[C@H]21.O=C(O)C(F)(F)F.O=C(O)C(F)(F)F,Percent Effect,"30.3 µM, […]",-31.71%
O=C(C1CC1)N1Cc2[nH]nc(COCc3cccnc3)c2C1.O=C(O)C(F)(F)F.O=C(O)C(F)(F)F,Percent Effect,"30.3 µM, […]",-50.32%
COCCN(C)C[C@@H]1CN(c2cc(C)nc3ccccc23)C[C@@H]1CO,Percent Effect,"30 µM, 30.03 µM",99.51%
COCCN(C)C[C@@H]1CN(c2nc(C)cc(C)n2)C[C@@H]1CO,Percent Effect,"30 µM, 30.03 µM",-45.82%
COCCN(C)C[C@@H]1CN(Cc2ccnc3ccccc23)C[C@@H]1CO,Percent Effect,"30 µM, 30.03 µM",-38.21%
COCCNc1cc(-c2cccc(C(=O)O)c2C)c2cc[nH]c2n1,Percent Effect,"30 µM, 30.03 µM",-15.23%
COCC(=O)N1CC[C@H]2O[C@@H](C)C[C@H]2C1,Percent Effect,"30.3 µM, […]",-22.84%
COCC(=O)N1CC[C@H]2C[C@H](C)O[C@@H]2C1,Percent Effect,"30 µM, 30.03 µM",19.11%
COCC(=O)N1CC[C@@H]2O[C@@H](C)C[C@H]2C1,Percent Effect,"30.3 µM, […]",51.97%
